An excerpt weighted towards active compounds, which were near 3.8% of everything screened.
A549 viability: A549 cytotoxicity, counter-screen for Nrf2 inhibitors | actives 0.16% (n = 390,000) | A549 ARE-Fluc cells, CellTiter-Fluor viability, 18-24 h | Potency, µM (series often up to 46 µM), inactives show at the highest dose activity change, negative = cytotoxicity, hits mostly inhibitors; further: on the % scale 0 is the no-effect control and ±100 the full control effect
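A549 ARE-Fluc cells in 5% FBS OPTI-MEM, 5000 cells/well, rested 2 h then exposed to compounds in concentration-response for 18-24 h at 37 °C. Viability by CellTiter-Fluor fluorescence (Ex 405/Em 525) after 30 min; luciferase luminescence (BugLite, 15 min, RT) read afterwards.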
TGFb inhibitor: TGF-b pathway inhibition; Potency, µM (top dose mostly 46.1 µM), for inactives: top-dose activity, negative = inhibition, hits mostly inhibitors; HepG2 CAGA-GFP TGF-b/SMAD3 reporter, GFP fluorescence, 18 h; TGF-beta stimulated, 500 pg/mL final; actives 1.2% (n = 410,000); further: on the % scale 0 is the no-effect control and ±100 the full control effect; nearly all actives have a fitted effect of over 65% in size
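Inhibition was scored as loss of TGF-beta-induced (500 pg/mL final, 18 hours, 37 degrees C) GFP in HEPG2 cells carrying a CAGA-GFP reporter, in DMEM with 1% FBS. Well GFP was summed per cell; Activity was normalised to unstimulated and stimulated DMSO wells, then concentration-response fitting.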
Nrf2 block: blocks Nrf2 signaling; Potency, µM (highest dose often 46 µM), for inactives: top-dose activity change, negative = inhibition, most hits filed as inhibitors; actives 2.1% (n = 360,000); A549 ARE-Fluc reporter, luciferase luminescence, 18-24 h; further: on the % scale 0 is the no-effect control and ±100 the full control effect; nearly all actives have a fitted effect of over 60% in size
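Quantitative HTS in A549 cells stably bearing an antioxidant response element-firefly luciferase construct. Inhibition of Nrf2-driven transcription was scored by luminescence after 18-24 h of compound exposure at 37 °C.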
ATXN viability: cell viability loss in ATXN counter-screen. S2 cells (HEK-293 line with an ATXN2-luciferase reporter) viability, CellTiter-Fluor protease fluorescence, 24 h. Potency, µM (top dose mostly 56.7 µM), actives largely listed as cytotoxic. actives 0.49% (n = 400,000); further: nearly all actives have a fitted effect of over 40% in size
HepG2 tox: counter-screen for TGF-b inhibitors: cytotoxicity in HepG2 cells | HepG2 CAGA-GFP viability, ATP luminescence, 18 h | Potency, µM (titrated, usually from 46.1 µM), for inactives: at the highest dose activity change, negative = cytotoxicity, hits mostly cytotoxic | actives 0.76% (n = 410,000) | AID 588856
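CellTiter-Glo luminescence gave cytotoxicity after 18 hours at 37 degrees C. The cells were HepG2 CAGA-GFP in 1% FBS DMEM, stimulated with 500 pg/mL TGF-beta after compound addition. %Activity was normalised to no-cell wells (complete cell-killing) and DMSO (no toxicity), and curves were fitted and classified.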
ATXN2 expr inh: ATXN2 expression inhibition. Potency, µM (series often up to 57 µM), for inactives: top-dose activity change, negative = inhibition, actives largely listed as inhibitors. HEK-293 ATXN2-luciferase reporter, luminescence, 24 h. actives 0.72% (n = 360,000); further: on the % scale 0 is the no-effect control and ±100 the full control effect; nearly all actives have a fitted effect of over 55% in size
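qHTS (up to 57 uM final) was run with 24 h compound exposure of reporter cells at 37 °C. Each well was multiplexed: SteadyGlo luminescence measured ATXN2-luciferase expression after a fluorogenic Gly-Phe-AFC viability readout (25 uM final).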
Active calls of the source: *; i = inactive; ? = inconclusive; · = no result given; ! = not confirmed by another sample. The call rests on the fitted dose curve; in most records, active means well fitted curve in the direction sought with a large enough effect; inconclusive means small, poorly fitted or top-dose-only effect, or another doubt; inactive means no such curve, though single readings can be large; an effect the other way counts as inactive or inconclusive. Potency means the concentration at half of the fitted maximal effect.

SMILES | A549 viability | TGFb inhibitor | Nrf2 block | ATXN viability | HepG2 tox | ATXN2 expr inh
Cc1ccc(N=Cc2c(C)[nH]n(-c3nc4ccccc4[nH]3)c2=O)cc1 | 7% | -7% | 21µM* | i | 0.4µM* | ?
N#Cc1cnc2nc1NCCCCCCC2 | · | 7% | · | i | -5% | ·
O=C1/C(=C/c2ccccc2)CCc2ccc(Cl)nc21 | 10% | 20µM* | -14% | ? | -35% | ?
Cc1cccc(N2CCN(C(=O)C3CCN(S(=O)(=O)Cc4ccccc4)CC3)CC2)c1C | -3% | ? | -3% | i | 18µM* | 10%
COc1cccc(C(=O)Nc2nnc(-c3ccc(Cl)cc3)o2)c1 | 0% | -57% | -23% | · | -45% | ?
COc1ccc(CCNC(=O)c2nc(-c3ccc(Cl)cc3)n3c2CCCCC3)c(OC)c1 | -18% | 8.9µM* | ? | ? | -25% | ?
COc1ccc(CNC(=S)Nc2cc(C)cc(C)c2)cc1 | ? | -9% | -14% | i | -50% | -11%
Cc1cc(C)nc(NC(=O)/C=C/c2cccs2)c1 | -6% | -2% | 10% | i | -8% | 44%
COc1cc2c(cc1OC)C(C1C(=O)CCCC1=O)N(C(=O)CCl)CC2 (stereo unspecified) | -4% | -19% | 11% | i | 8% | ·
CN1C(=O)/C(=C2/C=Cc3ccccc3N2CCCS(=O)(=O)O)SC1=S | 21µM* | 2% | -8% | 16µM* | 0% | 13%
O=C(Nc1ccc(S(=O)(=O)N(Cc2ccccc2)c2ccccc2)cc1)c1ccc(F)cc1 | -9% | ? | 23µM* | i | -9% | -20%
Cc1cc(NC(=O)c2ccc(F)cc2F)n(-c2nc3ccccc3[nH]2)n1 | 9% | 21% | · | i | 0% | ?
CC(OC(=O)c1cc(=O)c2cc(Cl)ccc2o1)C(=O)N1CCCC1 (stereo unspecified) | 0% | 3% | 6% | i | 1% | 7%
CCC(NC(=O)C1C2C=CC(C2)C1C(=O)O)c1ccc(C)cc1 (stereo unspecified) | 0% | 4% | -2% | i | -20% | -11%
CC(=O)OC1[C@H](Oc2c(O)c(C)c3c4c2[C@@H](C)CC[C@@H]4[C@@H](C)C[C@@H]3C=C(C)C)OC[C@@H](O)[C@@H]1O (stereo partly specified) | -4% | 11µM* | 9% | i | -48% | 3%
Cc1ccc(OCC(=O)Nc2ccc(OCc3cc(=O)n4cccc(C)c4n3)cc2)cc1C | -5% | -4% | · | · | 0% | ·
CCOC(=O)Cc1ccc(NC(=O)c2ccccc2Br)cc1 | 5% | -7% | ? | i | 1% | ·
O=C1NN=C(c2ccc(Cl)cc2)CC1c1cccc(Br)c1 (stereo unspecified) | 2% | 10µM* | ? | i | -14% | -30%
CN(C)C1CCN(Cc2cc(COCc3ccccc3)c3cccnc3c2O)C1 (stereo unspecified) | -12% | ? | 21µM* | ? | -13% | ?
Cc1ccc2c(CSc3nncn3C)cc(=O)oc2c1C | 18% | 0% | 0% | i | 10µM* | -21%
Cc1ccc(C(=O)c2coc3c2C(=O)C(=O)c2ccccc2-3)cc1 | ? | ? | ? | · | 11µM* | ?
CCOCCn1c(CN2CCN(c3ccc(F)cc3)CC2)nc2c1c(=O)n(C)c(=O)n2C | -13% | -3% | ? | i | -19% | -14%
COc1ccc(Cc2nnc(C(=O)NCCCN3CCN(c4ccccc4F)CC3)o2)cc1OC | -2% | -9% | ? | ? | -6% | -21%
CCc1c(C)nc2nncn2c1NCc1ccc(Cl)cc1 | -17% | · | 8.2µM* | · | -18% | ·
Cc1noc(C)c1COc1ccccc1C(=O)N(C)CC(=O)Nc1ccc(F)c(F)c1F | 1% | -4% | -4% | i | 4% | 1%
SMILES | A549 viability | TGFb inhibitor | Nrf2 block | ATXN viability | HepG2 tox | ATXN2 expr inh
COc1ccc(-c2cc(C(=O)NCCc3ccccc3)c3c(-c4ccccc4)[nH]nc3n2)cc1 | ? | ? | -6% | ? | -24% | -8%
COc1cc2cc(NC(C)=O)cc(NCc3ccccc3)c2cc1OC | -2% | -1% | -4% | i | -9% | 5%
CCCSc1nc2c(c(=O)[nH]c(=O)n2C)n1Cc1ccccc1 | 8% | 4% | -23% | · | -19% | ·
C[C@H](C[C@H](O)[C@H]1OC1(C)C)C1=C2C[C@H](O)C3[C@@]4(C)CCC(=O)C(C)(C)C4CC[C@]3(C)[C@@]2(C)CC1 (stereo partly specified) | -17% | ? | ? | 25µM* | 16µM* | ?
COc1ccc(C2CC(c3ccccc3F)=NN2c2ccc(S(N)(=O)=O)cc2)cc1 (stereo unspecified) | 9% | ? | -12% | · | -20% | 2%
COc1cc2c(cc1OC)C(c1ccccc1)N(C(=O)CCl)CC2 (stereo unspecified) | -11% | -20% | ? | · | 0% | 28µM*
COc1ccc(N2CCN(C(=O)c3ccc(N(C)S(=O)(=O)c4ccc(OC)cc4)cc3)CC2)cc1 | 10% | ? | 26µM* | ? | -8% | -29%
CC(C)N(c1ccccc1)c1ccc(NC(=O)CCl)cc1 | -5% | ? | -5% | 27µM* | -119% | ?
Cc1ccc2c(C)nc(N/C(N)=N/S(=O)(=O)c3ccccc3)nc2c1 | 4% | -1% | 3% | i | -3% | -17%
N#Cc1nc(NCC(F)F)c2ncn(-c3cccc(Cl)c3)c2n1 | ? | · | 21µM* | · | · | ·
Cc1nc(SCc2cc(=O)c3cccc(F)c3[nH]2)n[nH]1 | 1% | -19% | · | i | -3% | 12%
CC1CCc2onc(C(=O)N3CCN(c4cccc(C(F)(F)F)c4)CC3)c2C1 (stereo unspecified) | -3% | ? | 21µM* | · | -26% | ·
C=CCNc1ncnc2c1cnn2-c1ccc(C)cc1C | -5% | 3% | 9% | i | -4% | 11%
O=C(Nc1ccccc1Cl)c1cc(C2CCCN(S(=O)(=O)c3cccs3)C2)on1 (stereo unspecified) | · | ? | · | i | 11µM* | -12%

Source: PubChem (National Center for Advancing Translational Sciences (NCATS))
